Key:
Assay in all cases: log2 ratio of Biotin-Ahx-Ub-VS probe labelling (fragment/DMSO); higher = less target engagement (more negative = stronger competition), active = hit call of the paper (q ≤ 0.05, log2 ratio ≤ -1)
Conditions in all cases: compound concentration: 200 uM; treatment time: 3 h
USP19 = molecular target: T1, USP19 (UniProt O94966)
T1 sequence (whole entry): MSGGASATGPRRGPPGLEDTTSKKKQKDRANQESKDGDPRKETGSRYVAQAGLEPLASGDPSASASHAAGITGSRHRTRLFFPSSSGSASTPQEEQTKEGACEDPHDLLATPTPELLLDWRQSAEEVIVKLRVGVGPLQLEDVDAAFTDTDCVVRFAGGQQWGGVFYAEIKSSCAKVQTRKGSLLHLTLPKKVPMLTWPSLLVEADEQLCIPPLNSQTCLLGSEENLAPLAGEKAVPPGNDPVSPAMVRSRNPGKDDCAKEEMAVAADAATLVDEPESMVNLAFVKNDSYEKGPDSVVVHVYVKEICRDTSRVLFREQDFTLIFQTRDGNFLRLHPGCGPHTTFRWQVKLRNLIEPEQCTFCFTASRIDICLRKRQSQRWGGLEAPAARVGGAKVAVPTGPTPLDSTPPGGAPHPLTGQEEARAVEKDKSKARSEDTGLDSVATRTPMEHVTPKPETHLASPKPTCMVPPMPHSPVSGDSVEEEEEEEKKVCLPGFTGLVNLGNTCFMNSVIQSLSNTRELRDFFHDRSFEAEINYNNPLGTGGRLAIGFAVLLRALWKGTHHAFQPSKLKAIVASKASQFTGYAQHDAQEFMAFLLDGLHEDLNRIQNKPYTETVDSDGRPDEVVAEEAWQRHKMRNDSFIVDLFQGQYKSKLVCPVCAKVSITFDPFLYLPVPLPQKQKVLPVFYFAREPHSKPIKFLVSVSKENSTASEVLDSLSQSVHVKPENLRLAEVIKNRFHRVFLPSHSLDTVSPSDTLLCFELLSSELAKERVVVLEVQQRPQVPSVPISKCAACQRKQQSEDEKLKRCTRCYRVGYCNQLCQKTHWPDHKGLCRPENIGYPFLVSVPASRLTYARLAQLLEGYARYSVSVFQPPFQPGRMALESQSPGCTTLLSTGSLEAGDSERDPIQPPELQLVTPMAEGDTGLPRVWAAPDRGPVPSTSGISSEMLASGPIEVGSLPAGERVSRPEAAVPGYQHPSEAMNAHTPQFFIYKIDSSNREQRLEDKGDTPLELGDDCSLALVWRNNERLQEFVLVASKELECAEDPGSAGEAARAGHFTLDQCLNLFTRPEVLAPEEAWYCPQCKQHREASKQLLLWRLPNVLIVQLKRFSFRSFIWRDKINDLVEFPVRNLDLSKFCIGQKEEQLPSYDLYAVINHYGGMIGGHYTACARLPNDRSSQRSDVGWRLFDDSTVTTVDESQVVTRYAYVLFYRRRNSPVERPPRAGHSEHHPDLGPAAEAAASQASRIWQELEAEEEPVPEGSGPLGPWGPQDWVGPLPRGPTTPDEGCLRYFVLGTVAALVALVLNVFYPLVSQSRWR
Summary of the method: (§1)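 HEK293T lysate, 495 µg per sample in Tris/CHAPS/IGEPAL buffer with protease inhibitors, was treated in triplicate with fragment at 200 µM or vehicle for 3 h and then with Biotin-Ahx-Ub-VS at 0.5 µM final for 1 h. Labelled DUBs were NeutrAvidin-enriched, digested with LysC and trypsin, and run by diaPASEF LC-MS/MS. Spectronaut label-free quantities were global-median-normalised, and values are average log2 fragment/vehicle ratios by unpaired t-test on proteins with ≥2 unique peptides.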

USP24 = USP24 (UniProt Q9UPU5)
Summary of the method: as §1

USP25 = molecular target: T2, USP25 (UniProt Q9UHP3)
T2 sequence (whole entry): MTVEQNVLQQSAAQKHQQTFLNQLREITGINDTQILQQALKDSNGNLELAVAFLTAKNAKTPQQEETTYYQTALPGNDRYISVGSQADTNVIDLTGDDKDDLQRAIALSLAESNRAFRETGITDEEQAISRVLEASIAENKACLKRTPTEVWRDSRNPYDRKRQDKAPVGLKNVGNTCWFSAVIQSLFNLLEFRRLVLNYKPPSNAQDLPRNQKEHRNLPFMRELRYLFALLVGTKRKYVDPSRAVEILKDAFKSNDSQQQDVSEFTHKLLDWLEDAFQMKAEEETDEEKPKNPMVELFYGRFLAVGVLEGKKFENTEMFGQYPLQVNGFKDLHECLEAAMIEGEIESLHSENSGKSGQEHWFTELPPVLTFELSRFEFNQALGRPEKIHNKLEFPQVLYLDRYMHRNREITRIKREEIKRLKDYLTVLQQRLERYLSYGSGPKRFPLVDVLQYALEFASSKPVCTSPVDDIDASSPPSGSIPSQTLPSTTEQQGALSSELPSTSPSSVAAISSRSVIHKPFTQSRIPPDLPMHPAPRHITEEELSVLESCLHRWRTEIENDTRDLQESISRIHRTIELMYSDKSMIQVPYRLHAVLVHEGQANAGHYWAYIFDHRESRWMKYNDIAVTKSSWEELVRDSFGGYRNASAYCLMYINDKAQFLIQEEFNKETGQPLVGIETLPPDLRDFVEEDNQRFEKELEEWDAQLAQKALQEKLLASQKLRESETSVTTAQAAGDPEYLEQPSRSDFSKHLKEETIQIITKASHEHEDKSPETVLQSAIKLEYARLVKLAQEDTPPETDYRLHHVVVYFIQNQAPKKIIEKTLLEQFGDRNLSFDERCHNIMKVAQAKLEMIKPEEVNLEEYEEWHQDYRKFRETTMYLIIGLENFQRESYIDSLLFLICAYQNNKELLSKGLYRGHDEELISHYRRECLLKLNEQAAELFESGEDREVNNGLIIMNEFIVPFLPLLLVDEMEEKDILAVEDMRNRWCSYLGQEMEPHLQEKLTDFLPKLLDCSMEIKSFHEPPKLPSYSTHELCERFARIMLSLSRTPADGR
Summary of the method: as §1

USP28 = molecular target: T3, USP28 (UniProt Q96RU2)
T3 sequence (whole entry): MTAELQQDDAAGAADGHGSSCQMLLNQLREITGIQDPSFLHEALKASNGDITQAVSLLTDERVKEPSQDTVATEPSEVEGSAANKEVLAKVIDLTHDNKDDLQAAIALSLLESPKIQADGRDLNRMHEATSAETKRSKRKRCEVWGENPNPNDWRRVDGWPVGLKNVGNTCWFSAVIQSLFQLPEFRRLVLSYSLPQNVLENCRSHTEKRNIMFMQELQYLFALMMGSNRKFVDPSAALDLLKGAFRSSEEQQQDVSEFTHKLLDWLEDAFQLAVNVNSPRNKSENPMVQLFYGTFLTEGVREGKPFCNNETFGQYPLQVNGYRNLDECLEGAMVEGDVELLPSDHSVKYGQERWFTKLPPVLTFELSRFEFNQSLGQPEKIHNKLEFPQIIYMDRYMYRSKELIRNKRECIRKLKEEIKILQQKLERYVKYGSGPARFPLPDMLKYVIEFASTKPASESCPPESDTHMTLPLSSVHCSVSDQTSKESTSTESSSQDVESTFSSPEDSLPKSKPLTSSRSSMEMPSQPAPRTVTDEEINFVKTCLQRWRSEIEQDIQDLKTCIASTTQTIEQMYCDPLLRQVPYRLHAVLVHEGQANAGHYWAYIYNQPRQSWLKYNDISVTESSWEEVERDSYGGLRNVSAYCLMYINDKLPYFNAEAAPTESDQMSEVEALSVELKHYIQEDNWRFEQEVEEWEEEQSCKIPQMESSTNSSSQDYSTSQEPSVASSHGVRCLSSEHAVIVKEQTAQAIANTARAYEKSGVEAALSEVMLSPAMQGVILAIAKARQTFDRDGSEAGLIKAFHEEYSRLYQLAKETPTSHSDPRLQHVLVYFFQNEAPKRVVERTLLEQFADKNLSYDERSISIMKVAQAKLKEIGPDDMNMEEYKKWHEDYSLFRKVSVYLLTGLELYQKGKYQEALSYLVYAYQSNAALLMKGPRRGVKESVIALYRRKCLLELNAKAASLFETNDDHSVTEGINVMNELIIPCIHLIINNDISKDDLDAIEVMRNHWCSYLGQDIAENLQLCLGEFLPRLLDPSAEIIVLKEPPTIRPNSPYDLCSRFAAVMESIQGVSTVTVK
Summary of the method: as §1

Measured: log2 ratio of Biotin-Ahx-Ub-VS probe labelling

USP24, sequence (Q9UPU5 whole entry): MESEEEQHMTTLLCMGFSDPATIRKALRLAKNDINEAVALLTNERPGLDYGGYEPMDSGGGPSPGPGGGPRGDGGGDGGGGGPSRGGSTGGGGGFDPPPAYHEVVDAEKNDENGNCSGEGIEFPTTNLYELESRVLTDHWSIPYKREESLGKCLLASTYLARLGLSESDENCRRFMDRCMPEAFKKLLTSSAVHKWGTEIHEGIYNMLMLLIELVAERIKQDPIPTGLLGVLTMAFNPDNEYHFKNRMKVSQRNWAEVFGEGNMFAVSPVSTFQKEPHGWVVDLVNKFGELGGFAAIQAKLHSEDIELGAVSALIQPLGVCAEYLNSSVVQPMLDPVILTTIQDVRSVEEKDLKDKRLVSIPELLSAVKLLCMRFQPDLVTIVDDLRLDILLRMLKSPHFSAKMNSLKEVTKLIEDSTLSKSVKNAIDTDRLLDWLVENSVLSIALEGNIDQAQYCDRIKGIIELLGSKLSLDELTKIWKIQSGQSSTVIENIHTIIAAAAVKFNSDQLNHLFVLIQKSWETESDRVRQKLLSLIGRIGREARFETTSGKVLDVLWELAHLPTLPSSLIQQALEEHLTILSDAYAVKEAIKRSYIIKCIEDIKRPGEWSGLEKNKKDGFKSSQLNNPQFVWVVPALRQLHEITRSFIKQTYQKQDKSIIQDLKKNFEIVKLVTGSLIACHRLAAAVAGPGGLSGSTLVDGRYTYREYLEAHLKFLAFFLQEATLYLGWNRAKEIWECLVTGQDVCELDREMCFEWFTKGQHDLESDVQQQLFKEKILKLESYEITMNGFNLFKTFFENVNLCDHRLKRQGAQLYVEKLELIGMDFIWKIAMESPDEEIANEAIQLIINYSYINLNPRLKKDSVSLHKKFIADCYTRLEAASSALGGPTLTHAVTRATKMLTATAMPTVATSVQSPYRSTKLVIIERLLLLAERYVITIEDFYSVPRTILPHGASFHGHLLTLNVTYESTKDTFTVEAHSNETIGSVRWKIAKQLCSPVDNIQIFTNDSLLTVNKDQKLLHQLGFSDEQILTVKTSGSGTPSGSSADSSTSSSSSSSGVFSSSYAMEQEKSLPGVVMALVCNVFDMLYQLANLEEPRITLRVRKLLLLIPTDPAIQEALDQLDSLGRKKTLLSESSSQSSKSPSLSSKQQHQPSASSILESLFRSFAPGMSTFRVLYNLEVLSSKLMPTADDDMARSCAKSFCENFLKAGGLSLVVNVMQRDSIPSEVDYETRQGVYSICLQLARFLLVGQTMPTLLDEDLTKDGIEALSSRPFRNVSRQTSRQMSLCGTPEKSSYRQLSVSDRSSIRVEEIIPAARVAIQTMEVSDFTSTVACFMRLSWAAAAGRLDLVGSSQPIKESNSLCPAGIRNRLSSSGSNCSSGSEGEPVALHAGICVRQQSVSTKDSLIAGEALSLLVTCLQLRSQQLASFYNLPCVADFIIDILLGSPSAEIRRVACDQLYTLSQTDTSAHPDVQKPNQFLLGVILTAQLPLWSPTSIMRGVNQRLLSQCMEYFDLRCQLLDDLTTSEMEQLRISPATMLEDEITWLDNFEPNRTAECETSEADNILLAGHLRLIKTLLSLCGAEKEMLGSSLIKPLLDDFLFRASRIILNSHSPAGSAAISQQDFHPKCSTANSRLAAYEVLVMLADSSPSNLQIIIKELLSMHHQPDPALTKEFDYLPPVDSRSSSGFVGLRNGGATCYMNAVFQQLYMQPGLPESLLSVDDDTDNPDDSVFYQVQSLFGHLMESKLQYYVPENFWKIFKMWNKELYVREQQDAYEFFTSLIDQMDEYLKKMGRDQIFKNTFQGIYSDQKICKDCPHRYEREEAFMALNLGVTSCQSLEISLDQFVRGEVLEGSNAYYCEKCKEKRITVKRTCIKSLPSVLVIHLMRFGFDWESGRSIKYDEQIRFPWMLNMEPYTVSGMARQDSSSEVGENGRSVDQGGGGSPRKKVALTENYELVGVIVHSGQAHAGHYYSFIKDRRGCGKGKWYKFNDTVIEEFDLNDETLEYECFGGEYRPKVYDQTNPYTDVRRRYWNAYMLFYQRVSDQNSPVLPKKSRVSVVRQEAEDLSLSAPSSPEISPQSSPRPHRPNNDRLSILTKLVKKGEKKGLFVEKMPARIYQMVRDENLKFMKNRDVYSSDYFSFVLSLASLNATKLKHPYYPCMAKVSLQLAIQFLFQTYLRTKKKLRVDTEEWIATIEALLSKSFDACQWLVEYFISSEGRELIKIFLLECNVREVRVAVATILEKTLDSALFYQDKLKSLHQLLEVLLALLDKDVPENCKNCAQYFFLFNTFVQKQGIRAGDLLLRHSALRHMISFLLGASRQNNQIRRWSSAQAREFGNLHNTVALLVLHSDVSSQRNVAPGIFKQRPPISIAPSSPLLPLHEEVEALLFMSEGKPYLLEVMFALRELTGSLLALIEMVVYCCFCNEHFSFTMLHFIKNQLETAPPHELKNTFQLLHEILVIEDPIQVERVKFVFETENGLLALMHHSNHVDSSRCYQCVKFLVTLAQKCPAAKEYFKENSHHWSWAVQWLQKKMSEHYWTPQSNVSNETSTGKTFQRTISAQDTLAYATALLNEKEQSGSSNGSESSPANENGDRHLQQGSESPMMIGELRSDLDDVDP

Cc1nc(CN2CCCN(C(=O)CCl)CC2)no1.Cl
inactive: USP19 0.0547 | USP24 0.252 | USP25 0.233 | USP28 -0.00501

— the supplement of paper PMC11732987, “Enantioselective OTUD7B fragment discovery through chemoproteomics screening and high-throughput optimisation” (Communications Chemistry, 2025)
